Only a selection was taken, and hits are over-represented in it overall.
Pf Dd2 inh: blocks in vitro growth of P. falciparum Dd2. P. falciparum Dd2 growth, SYBR Green, 72 h. Potency, µM (series often up to 28.9 µM), for the others: at the top dose activity, negative = inhibition, actives largely listed as inhibitors. 4.3% of 120,000 active; active means well fitted inhibition curve with a large enough effect;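 further: plate controls were DMSO vehicle for no effect and reference drug for full effect; nearly all actives have a fitted effect of over 65% in size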
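Readout: SYBR Green fluorescence, 485 nm excitation, 535 nm emission, after ~16 h lysis at 37C. Before that, Dd2-infected red cells (2.5% hematocrit) grew 72 h with compound, 29 uM top final concentration.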
The depositor's hits bear a star; i = inactive; [ ] = remark or other dose. Potency means the concentration at half of the fitted maximal effect.

SMILES | Pf Dd2 inh
O=C(Cc1cccnc1)N1CCC(Oc2ccccc2-c2nc(C3CC3)no2)C1 (stereo not given) | -4%
O=C(CCn1ccnc1)N1CCC(c2nc(CCOc3ccc(F)cc3)no2)C1 (stereo not given) | i
Cc1nc(C2(C)CCN(C(=O)Cc3c(C)noc3C)CC2)no1 | 35%
CNC(=O)[C@@H]1C[C@@H](NC(=O)c2ccc3n[nH]nc3c2)CN1C(=O)CSC | -16%
Cc1n[nH]c(C)c1CCC(=O)NC1CCCc2c1[nH]c1c(Cl)cccc21 (stereo not given) | -13%
N#Cc1ccc(S(=O)(=O)N2CCC(C3CCNC3)CC2)cc1 (stereo not given) | 6%
COc1ccc(CN2CCCCCNC(=O)[C@@H]3CCC[C@@H]32)cc1Cn1ccnc1 | 8.9µM*
Cc1ccc(N2C(=O)N(Cc3cccc(Cl)c3)c3ccccc3S2(=O)=O)cc1 | -7%
CCOC(=O)C(C)N1CCOc2c(O)cc(-c3cccc(Cl)c3)cc2C1 (stereo not given) | 11µM*
COc1ccc(Cn2c(C(=O)O)c(CNCCc3cc(OC)ccc3OC)c3ccc(C)cc32)cc1 | 8.9µM*
Cc1ccc(-n2ncc3c(NC4CCCCCC4)ncnc32)cc1Cl | i
CCCCc1ncc(CN2CCCC(c3cccc(C(=O)O)c3)C2)[nH]1 (stereo not given) | -2%
Cn1c(=O)n([C@H]2CCCN(C(=O)Nc3ccc(F)cc3F)C2)c2ncccc21 | i
Cc1nc(CC(=O)N2CCn3nc(CCC(=O)N4CCC(O)CC4)cc3C2)n[nH]1 | 2%
CCCc1nnc(C[C@@H]2C[C@@H](C(C)C)[C@H](CN3CCN(C(C)=O)CC3)C=C2C)o1 | 11µM*
CCN(CC)c1cc(C)c2cc(NC(=O)c3cc(OC)cc(OC)c3)ccc2n1 | -3%
O=C(Nc1ccc2c(N3CCCCC3)ncnc2c1)c1ccc(F)c(F)c1 | 2µM*
O=C(C[C@@H]1CCNC[C@@H]1Cc1cc(CSc2ccccc2)on1)N1CCCCC1 | i
Cc1noc(C)c1CC(=O)N1CCC2(CC1)CC(N(Cc1ccccc1)C1CC1)CCO2 (stereo not given) | i
CCC(CC)C(=O)N1CCC(Oc2nccnc2N(C)C)C1 (stereo not given) | -14%
CCC[C@H]1CN(C(=O)c2cc(C(F)(F)F)ccc2Cl)C[C@@H]1N | i
CC(C)(C)CN1CCOC[C@H]1c1ncc(-c2ccccc2)[nH]1 | i
Cc1noc(C)c1-c1cc2c(c(-c3ccc([S+](C)(=O)[O-])cc3)c1)C(=O)N(C)C2 | -14%[44.1 µM]
Cc1ccc(-c2noc([C@@H]3Cc4nc[nH]c4CN3Cc3cccs3)n2)cc1 | -21%[44.1 µM]
CCOc1ccc(CNC(=O)CCC(=O)N2CC3CCCN3c3ccccc32)cc1 (stereo not given) | 13µM*
SMILES | Pf Dd2 inh
CN(C)[C@H]1CCCCN(C(=O)c2ccc(CSc3ccccn3)cc2)C1 | i
Cc1nn(CCC#N)c(C)c1[C@@H]1C=C[C@@H](NCc2ccc(F)cc2)C1 | -16%[44.1 µM]
COCCN1C(=O)c2ccccc2C(C(=O)NCCc2ccc(OC)cc2)C12CCCC2 (stereo not given) | i
CCOc1ccccc1C1NC(=O)N(CC(=O)NCc2ccc(OC)cc2)C2=C1C(=O)OC2 (stereo not given) | i
O=C(NCc1ccccc1)C1CCC(=O)N1C1CCNCC1 (stereo not given) | 11%
Cc1ccc(Cl)cc1N1CCN(C(=O)c2cc3ccc4cccnc4c3[nH]2)CC1 | -2%
O=C(Nc1ccc(Cl)cc1Cl)c1cccn2cncc12 | 13µM*
Cc1cc(F)ccc1OC1CN([S+](=O)([O-])c2ccccc2)C1 | i
O=C(O)[C@]12CCCN[C@@H]1CCN(Cc1ccc(-c3ccccn3)cc1)C2 | -1%
COCCNC(=O)C(=O)NCC(c1cccnc1)N1CCN(c2ccccc2F)CC1 (stereo not given) | 55%[0.594 µM]
CCC(=O)N1CCC(C(NC(=O)c2ccccc2C)C(=O)NCC(C)C)CC1 (stereo not given) | 6%
Cc1ccc(OCc2ccc(-c3nc(C#N)c(N4CCN(c5cccc(Cl)c5)CC4)o3)o2)cc1 | -8%
O=C1CO[C@H]2CN(Cc3ccc4c(c3)OCO4)C[C@H]2N1c1ccccc1 | -8%[44.1 µM]
O=C(CSc1nc(-c2ccccc2)no1)N1CCN(c2ccccc2)CC1 | 10µM*
CCc1csc(CNC2CCC3(CCNCC3)CC2)n1 | -12%
CN(CC(=O)O)c1ncc(CN2CCCC(c3cccc(C(=O)O)c3)C2)cn1 (stereo not given) | -10%
COc1ccc(CN2Cc3[nH]cnc3C[C@H]2c2nc(-c3ccc(C)cc3)no2)cc1 | 22µM*
Cc1ccc(Cl)cc1N1CCN(C(=O)Cn2cnc3onc(-c4ccc(F)cc4)c3c2=O)CC1 | 13%[5.79 µM]
CN1C(=O)CO[C@H]2CN(C(=O)c3ccccn3)C[C@H]21 | -18%[44.1 µM]
CN(C)S(=O)(=O)N1CCC(N2C(=O)C3(CCCCC3)C2c2ccccc2)CC1 (stereo not given) | -21%
COCC(=O)NC[C@H]1O[C@@H](CC(=O)NCCN(C)C)[C@H](O)[C@@H]1O | 22%[44.1 µM]
COc1cccc(C(=O)N2CCOc3ccc(CN4CCCCC4)cc3C2)c1 | i
CN(Cc1ccccc1)C(=O)C1COC2(CCN(C(=O)CC(C)(C)C)CC2)N1C(=O)c1ccccc1 (stereo not given) | i
CN1c2cc(C(=O)Nc3ccccc3)ccc2C(=O)N2CCCCC21 (stereo not given) | i
COc1ccc(C2Cn3nnc(-c4nc(-c5ccc(Cl)cc5)no4)c3CO2)cc1 (stereo not given) | i
SMILES | Pf Dd2 inh
O=C(CCC1CC1)N1CCN(c2ncnc3ccsc23)CC(O)C1 (stereo not given) | 0%
O=C(c1ccc(F)cc1Cl)N1CCN(C(=O)c2nnn3c2COC(c2ccccc2)C3)CC1 (stereo not given) | i
Cc1cc(C)c(/C=C/c2onc(C)c2S(=O)(=O)N2CCC(C(=O)NCc3ccco3)CC2)c(C)c1 | 11µM*
Cc1noc(C)c1S(=O)(=O)N(CC(=O)Nc1ccc(C(F)(F)F)cc1)c1ccc(C(C)C)cc1 | 11µM*
COc1ccc(CN2CCCC3(C2)NC(=O)c2ccccc2O3)cc1 (stereo not given) | i
COCCS(=O)(=O)c1ncc(CN2CC[C@@H]3CCCC[C@H]3C2)n1Cc1ccccc1 | 6.3µM*
CCn1c(-c2ccccc2)nn(CC(=O)NCc2ccsc2)c1=O | 7%
OCC#Cc1ccc(CN2CCC3(CCNCC3)C2)cc1 | 2%
Cc1nc(C)n(CCNC(=O)c2cnc(-c3cccnc3)nc2)n1 | 20%
Cc1cccc(CN2CC[C@@H]3OCC(=O)N(Cc4ccc(O)cc4)[C@H]3CC2)c1 | -15%[44.1 µM]
COc1ccc(CNC(=O)NCC23CCC=C2N(C)C(=O)CC3)cc1 (stereo not given) | -17%
Cc1ccc(Cl)cc1N1CCN(C(=O)C2CCN(S(=O)(=O)c3c(C)noc3/C=C/c3ccccc3F)CC2)CC1 | -11%
COc1ccccc1N1CCN(C(=O)C2CCN(S(=O)(=O)c3cccc4nonc34)CC2)CC1 | 6%
O=C(CCC1CCCN(S(=O)(=O)c2ccc(F)cc2)C1)NCCN1CCOCC1 (stereo not given) | -19%
CCC(=O)NCCC1CCN(C(=O)Nc2ccc(C)cc2)CC1 | -6%
COc1ccc(C2C=C(c3ccc(F)cc3)Nc3nc(-c4ccc(Cl)cc4)nn32)cc1 (stereo not given) | 1.1µM*
O=C(C[C@@H]1CCNC[C@@H]1Cc1cc(CN2CCOCC2)on1)N1CCN(c2ccccc2)CC1 | 6%
COc1cccc(NCc2nnc3n2CCCCC3)c1 | 43%
CCNC(=O)N1CC(C(=O)NC(C)c2ccccc2)CC(c2ccc(F)c(C)c2)C1 (stereo not given) | i
COc1ccc(-c2noc([C@@H]3CCCN3C(=O)c3cc(Cl)ccc3F)n2)cc1OC | -6%
O=C(CN1C(=O)CNC1=O)N1C[C@H](CO)C[C@H](CN2CCOCC2)C1 | -5%
O=C(O)C1CCc2nnc(C3CCN(C(=O)Cc4ccccc4)CC3)n21 (stereo not given) | 24%
c1ccc(CN2CCNc3cc(-c4cccnc4)ncc3C2)cc1 | -12%[44.1 µM]
O=C(Cc1ccc(F)cc1)Nc1cccc(-c2nnc3n2CCCC3)c1 | 7.1µM*

Screening data: PubChem, National Center for Advancing Translational Sciences (NCATS)
